# Laboratory results as given in ChEMBL document CHEMBL1961873, “Compounds: GSK PKIS; Assays: Nanosyn kinase panel” (2012).
# Tests used:
# [1] = target: T1, Inhibitor of nuclear factor kappa-B kinase subunit epsilon (Homo sapiens) (UniProt Q14164); conditions: at 1 µM;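 note: reported values are averaged percent inhibition figures against human IKKε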
# T1 sequence (whole entry): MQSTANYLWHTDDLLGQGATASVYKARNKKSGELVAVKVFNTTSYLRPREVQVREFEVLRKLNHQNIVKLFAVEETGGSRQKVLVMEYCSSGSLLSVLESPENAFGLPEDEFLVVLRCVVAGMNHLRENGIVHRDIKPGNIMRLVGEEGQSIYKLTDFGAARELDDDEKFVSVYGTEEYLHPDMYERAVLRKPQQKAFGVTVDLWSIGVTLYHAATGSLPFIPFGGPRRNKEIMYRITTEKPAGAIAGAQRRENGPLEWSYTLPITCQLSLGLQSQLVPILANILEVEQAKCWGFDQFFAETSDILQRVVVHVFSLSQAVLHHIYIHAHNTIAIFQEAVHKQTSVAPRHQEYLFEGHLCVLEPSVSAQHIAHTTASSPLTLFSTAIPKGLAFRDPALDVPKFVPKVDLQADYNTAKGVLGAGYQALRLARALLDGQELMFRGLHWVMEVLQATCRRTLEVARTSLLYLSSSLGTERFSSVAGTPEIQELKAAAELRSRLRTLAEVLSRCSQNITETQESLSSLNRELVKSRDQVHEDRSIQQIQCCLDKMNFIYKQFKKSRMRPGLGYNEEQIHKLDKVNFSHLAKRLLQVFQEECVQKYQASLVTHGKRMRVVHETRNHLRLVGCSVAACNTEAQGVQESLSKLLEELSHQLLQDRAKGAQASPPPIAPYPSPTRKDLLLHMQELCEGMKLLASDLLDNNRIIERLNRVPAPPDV
# [2] = target: T2, Serine/threonine-protein kinase Nek1 (Homo sapiens) (UniProt Q96PY6); conditions: at 0.1 µM
# T2 sequence (whole entry): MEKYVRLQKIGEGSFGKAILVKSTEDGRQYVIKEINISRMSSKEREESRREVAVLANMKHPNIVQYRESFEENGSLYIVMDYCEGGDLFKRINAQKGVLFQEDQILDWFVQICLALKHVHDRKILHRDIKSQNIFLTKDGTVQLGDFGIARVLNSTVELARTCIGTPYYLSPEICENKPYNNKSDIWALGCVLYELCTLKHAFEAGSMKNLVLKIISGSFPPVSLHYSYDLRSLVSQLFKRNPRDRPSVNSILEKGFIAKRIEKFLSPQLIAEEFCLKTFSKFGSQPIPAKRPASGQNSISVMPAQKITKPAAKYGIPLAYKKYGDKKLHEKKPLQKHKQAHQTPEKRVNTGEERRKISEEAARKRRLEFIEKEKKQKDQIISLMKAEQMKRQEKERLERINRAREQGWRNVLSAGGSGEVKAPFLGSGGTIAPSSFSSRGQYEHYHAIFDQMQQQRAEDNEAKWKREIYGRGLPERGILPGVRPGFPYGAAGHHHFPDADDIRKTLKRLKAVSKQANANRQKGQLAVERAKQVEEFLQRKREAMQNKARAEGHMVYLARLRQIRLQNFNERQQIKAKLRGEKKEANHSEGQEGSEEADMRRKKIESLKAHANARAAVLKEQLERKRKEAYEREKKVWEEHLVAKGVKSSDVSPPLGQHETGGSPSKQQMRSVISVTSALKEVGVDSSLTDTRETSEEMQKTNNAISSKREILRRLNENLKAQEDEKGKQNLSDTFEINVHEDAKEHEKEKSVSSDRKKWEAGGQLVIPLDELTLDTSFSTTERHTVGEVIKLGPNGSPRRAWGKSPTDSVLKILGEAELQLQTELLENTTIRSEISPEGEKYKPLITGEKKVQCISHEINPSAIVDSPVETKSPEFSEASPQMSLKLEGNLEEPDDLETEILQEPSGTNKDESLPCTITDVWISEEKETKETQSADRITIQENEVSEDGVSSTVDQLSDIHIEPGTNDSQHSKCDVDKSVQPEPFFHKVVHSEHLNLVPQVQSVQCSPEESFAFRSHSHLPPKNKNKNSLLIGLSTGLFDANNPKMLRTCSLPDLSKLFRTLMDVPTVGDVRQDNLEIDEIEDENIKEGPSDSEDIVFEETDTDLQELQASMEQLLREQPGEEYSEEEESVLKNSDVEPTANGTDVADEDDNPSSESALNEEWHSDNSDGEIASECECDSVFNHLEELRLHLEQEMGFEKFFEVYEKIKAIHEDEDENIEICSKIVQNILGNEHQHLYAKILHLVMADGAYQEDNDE
# [3] = target: T2, Serine/threonine-protein kinase Nek1 (Homo sapiens); conditions: at 1 µM
# [4] = target: T3, Serine/threonine-protein kinase Nek2 (Homo sapiens) (UniProt P51955); conditions: at 0.1 µM
# T3 sequence (whole entry): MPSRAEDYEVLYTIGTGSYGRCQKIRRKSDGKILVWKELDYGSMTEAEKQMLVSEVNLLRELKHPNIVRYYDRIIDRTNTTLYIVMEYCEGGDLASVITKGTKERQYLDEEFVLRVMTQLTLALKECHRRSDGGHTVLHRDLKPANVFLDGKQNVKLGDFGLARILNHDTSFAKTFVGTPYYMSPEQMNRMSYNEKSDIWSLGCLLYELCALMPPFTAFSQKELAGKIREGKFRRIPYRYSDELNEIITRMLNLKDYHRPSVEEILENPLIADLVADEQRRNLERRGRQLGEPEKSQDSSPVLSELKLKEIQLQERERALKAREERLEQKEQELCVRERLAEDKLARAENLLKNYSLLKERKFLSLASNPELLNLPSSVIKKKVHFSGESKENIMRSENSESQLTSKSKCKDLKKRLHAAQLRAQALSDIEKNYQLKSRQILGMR
# [5] = target: T3, Serine/threonine-protein kinase Nek2 (Homo sapiens); conditions: at 1 µM
# [6] = target: Serine/threonine-protein kinase Nek6 (Homo sapiens) (UniProt Q9HC98); conditions: at 0.1 µM
# Sequence of Serine/threonine-protein kinase Nek6 (Homo sapiens) (Q9HC98 whole entry): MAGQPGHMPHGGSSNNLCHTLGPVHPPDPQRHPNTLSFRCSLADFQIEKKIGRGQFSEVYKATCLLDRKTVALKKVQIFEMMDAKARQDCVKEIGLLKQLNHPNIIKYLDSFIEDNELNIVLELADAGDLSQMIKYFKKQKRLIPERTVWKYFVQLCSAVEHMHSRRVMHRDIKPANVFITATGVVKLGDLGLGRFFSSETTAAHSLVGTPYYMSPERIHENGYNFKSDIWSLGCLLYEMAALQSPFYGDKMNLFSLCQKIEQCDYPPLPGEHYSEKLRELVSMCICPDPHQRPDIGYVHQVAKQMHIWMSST
# [7] = target: Serine/threonine-protein kinase Nek6 (Homo sapiens) (UniProt Q9HC98); conditions: at 1 µM
# [8] = target: Serine/threonine-protein kinase Nek7 (Homo sapiens) (UniProt Q8TDX7); conditions: at 0.1 µM
# Sequence of Serine/threonine-protein kinase Nek7 (Homo sapiens) (Q8TDX7 whole entry, looked up): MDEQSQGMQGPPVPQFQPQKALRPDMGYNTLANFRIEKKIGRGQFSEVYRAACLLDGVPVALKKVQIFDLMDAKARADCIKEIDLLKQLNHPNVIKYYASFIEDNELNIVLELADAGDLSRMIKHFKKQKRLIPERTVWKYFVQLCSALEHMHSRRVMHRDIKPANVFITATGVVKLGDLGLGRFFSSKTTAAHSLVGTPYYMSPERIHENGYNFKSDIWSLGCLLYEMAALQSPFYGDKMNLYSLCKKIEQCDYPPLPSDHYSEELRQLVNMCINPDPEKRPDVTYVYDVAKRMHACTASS
# [9] = target: Serine/threonine-protein kinase Nek7 (Homo sapiens) (UniProt Q8TDX7); conditions: at 1 µM
# [10] = target: T4, Serine/threonine-protein kinase Nek9 (Homo sapiens) (UniProt Q8TD19); conditions: at 0.1 µM;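 note: reported value is the mean percent inhibition of NEK9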
# T4 sequence (whole entry): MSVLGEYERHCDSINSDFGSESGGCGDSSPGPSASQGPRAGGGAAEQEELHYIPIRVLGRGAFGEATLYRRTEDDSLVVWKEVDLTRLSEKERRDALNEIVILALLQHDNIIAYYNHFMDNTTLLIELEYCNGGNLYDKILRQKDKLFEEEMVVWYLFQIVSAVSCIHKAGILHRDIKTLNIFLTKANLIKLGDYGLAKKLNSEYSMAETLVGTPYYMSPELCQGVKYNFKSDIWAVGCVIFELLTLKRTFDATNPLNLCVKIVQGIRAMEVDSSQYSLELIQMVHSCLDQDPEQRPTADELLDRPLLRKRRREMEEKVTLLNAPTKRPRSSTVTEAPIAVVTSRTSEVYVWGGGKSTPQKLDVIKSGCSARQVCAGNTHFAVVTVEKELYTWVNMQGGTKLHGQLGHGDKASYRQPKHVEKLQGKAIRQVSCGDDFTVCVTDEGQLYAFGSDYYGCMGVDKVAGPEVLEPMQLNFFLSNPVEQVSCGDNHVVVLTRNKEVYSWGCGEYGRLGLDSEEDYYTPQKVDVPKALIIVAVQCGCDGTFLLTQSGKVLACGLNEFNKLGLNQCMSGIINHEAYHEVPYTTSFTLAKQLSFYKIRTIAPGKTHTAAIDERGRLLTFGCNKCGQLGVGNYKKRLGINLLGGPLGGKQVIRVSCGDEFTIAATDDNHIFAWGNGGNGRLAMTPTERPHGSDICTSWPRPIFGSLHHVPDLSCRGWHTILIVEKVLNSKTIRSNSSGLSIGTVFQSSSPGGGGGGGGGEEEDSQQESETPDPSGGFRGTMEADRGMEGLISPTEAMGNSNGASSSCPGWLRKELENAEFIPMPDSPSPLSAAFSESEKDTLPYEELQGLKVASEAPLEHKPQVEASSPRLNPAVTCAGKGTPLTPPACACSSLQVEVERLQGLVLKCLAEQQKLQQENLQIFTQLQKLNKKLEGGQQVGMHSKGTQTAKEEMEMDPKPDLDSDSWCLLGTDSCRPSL
structure (smiles),measurement,setting,value
Cc1ccc(O)cc1Nc1ccnc2ccc(S(C)(=O)=O)cc12,inhibition,[1],6.97%
same,inhibition,[2],2.87%
same,inhibition,[3],5.3%
same,inhibition,[4],5.76%
same,inhibition,[5],4.61%
same,inhibition,[6],1.23%
same,inhibition,[7],4.89%
same,inhibition,[8],5.32%
same,inhibition,[9],4.35%
same,inhibition,[10],4.3%
